{"source": "the supplement of paper PMC4894684", "note": "Structures can show the parent of a compound that is named as a salt. ± gives the standard deviation of the averaged measurements."}
{"tested_on": "Toxoplasma gondii RH (in HFF)", "assay": "parasite growth relative to the screen mean (all compounds = 100%); higher = less inhibition of parasite growth", "conditions": "5 µM; 72 h; oxygen 21 %", "summary_of_the_method": "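Library compounds, held as 10 mM DMSO stocks, were pinned to 5 µM final onto confluent human foreskin fibroblasts in 96-well plates. The cells were infected within 2 h with RH β-Gal–GFP Toxoplasma (MOI 1:5), grown 72 h at 21% O2, and assayed for parasite number by CPRG β-Gal using in-plate standard curves. Growth is reported relative to the screen mean, in which all compounds = 100%, averaged over two screens, and CellTiter-Blue checked uninfected host-cell viability.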", "units": {"parasite growth": "%"}}
{"molecule": "OC[C@H]1NC[C@@H](O)[C@@H](O)[C@@H]1O", "note": "[1-Deoxymannojirimycin hydrochloride]", "parasite growth": "141 ± 9.1"}
{"molecule": "C[N+](C)(C)CCCCCNCC12CC3CC(CC(C3)C1)C2", "parasite growth": "120 ± 3.1"}
{"molecule": "CN1CCN2c3ccccc3Cc3ccccc3C2C1", "note": "(stereo not drawn) [Mianserin hydrochloride]", "parasite growth": "154 ± 39"}
{"molecule": "CNC(=O)[C@@H](Cc1ccccc1)N(C)C(=O)[C@@H](Cc1ccc2ccccc2c1)N(C)C(=O)/C=C/CC(C)(C)N", "note": "[Tabimorelin]", "parasite growth": "135 ± 20"}
{"molecule": "COc1ccc(-c2nc(C(=O)N3CCN(C)CC3)sc2-c2ccc(OC)cc2)cc1", "parasite growth": "112 ± 21"}
{"molecule": "c1ccc(CN(CC2=NCCN2)c2ccccc2)cc1", "note": "[Antazoline hydrochloride]", "parasite growth": "114 ± 25"}
{"molecule": "O=c1cc(-c2ccccc2)oc2cc(O)c(O)c(O)c12", "note": "[Baicalein]", "parasite growth": "173 ± 30"}
{"molecule": "CC(C)NCC(O)c1ccc(NS(C)(=O)=O)cc1", "note": "(stereo not drawn) [Sotalol hydrochloride]", "parasite growth": "108 ± 6.9"}
{"molecule": "CCCCCCCCCCCCCCCC(=O)C(F)(F)F", "parasite growth": "108 ± 7.6"}
{"molecule": "CN(N=O)C(=O)N[C@@H](C=O)[C@@H](O)[C@H](O)[C@H](O)CO", "note": "[Streptozocin]", "parasite growth": "137 ± 5.8"}
{"molecule": "CN(CCc1ccc(Cl)c(Cl)c1)CC(O)COc1ccc(NS(C)(=O)=O)cc1", "note": "(stereo not drawn)", "parasite growth": "58.1 ± 4.3"}
{"molecule": "CS(=O)(=O)c1ccc(-c2cc(Br)sc2-c2ccc(F)cc2)cc1", "parasite growth": "47.5 ± 14"}
{"molecule": "Oc1cc2c(cc1O)CN(C(=S)NCCc1ccc(Cl)cc1)CCC2", "note": "[Capsazepine]", "parasite growth": "150 ± 30"}
{"molecule": "O=C(O)CC/C=C\\C[C@H]1CO[C@@H](c2ccccc2Cl)O[C@H]1c1ccccc1O", "parasite growth": "79.02 ± 0.65"}
{"molecule": "CCOC(=O)C1=C(COCCN)NC(C)=C(C(=O)OC)C1c1ccccc1Cl", "note": "(stereo not drawn) [Amlodipine besylate]", "parasite growth": "87.9 ± 30"}
{"molecule": "Oc1ccc(/C=C/c2cc(O)cc(O)c2)cc1", "note": "[Resveratrol]", "parasite growth": "112 ± 56"}
{"molecule": "COc1ccc(Cl)cc1NC(=O)Nc1cc(C)nc2ccccc12", "parasite growth": "52.7 ± 30"}
{"molecule": "CC(C(=O)O)c1ccc(-c2ccccc2)c(F)c1", "note": "(stereo not drawn) [Flurbiprofen]", "parasite growth": "139 ± 26"}
{"molecule": "NCC(O)(CS(=O)(=O)O)c1ccc(Cl)cc1", "note": "(stereo not drawn) [2-Hydroxysaclofen]", "parasite growth": "132 ± 20"}
{"molecule": "O=C1CC2(CCCC2)CC(=O)N1CCCCN1CCN(c2ncccn2)CC1", "note": "[Buspirone hydrochloride]", "parasite growth": "171 ± 21"}
{"molecule": "CCCN(CC1CC1)c1nc(C)nc(Nc2c(Cl)cc(Cl)cc2Cl)c1Cl", "parasite growth": "116 ± 14"}
{"molecule": "CC(C)NCC(O)COc1ccc(CCOCC2CC2)cc1", "note": "(stereo not drawn) [Betaxolol hydrochloride]", "parasite growth": "89.4 ± 13"}
{"molecule": "O=C(Cc1ccccc1)Nc1nc2ccc(Cl)cc2c2nc(-c3ccco3)nn12", "parasite growth": "121 ± 57"}
{"molecule": "CCCCCCCC/C=C\\CCCCCCCC(=O)N[C@@H](CO)Cc1ccc(O)cc1", "parasite growth": "171 ± 11"}
{"molecule": "CNCCCC12CCC(c3ccccc31)c1ccccc12", "note": "[Maprotiline hydrochloride]", "parasite growth": "54.1 ± 17"}
{"molecule": "CCCn1c(=O)c2[nH]c(-c3ccccc3)nc2n(CCC)c1=O", "note": "[1,3-Dipropyl-8-phenylxanthine]", "parasite growth": "47 ± 7.9"}
{"molecule": "Cc1cc(/C(=C/Nc2ccc(Cl)cc2)C(=O)Nc2ccc(Cl)cc2)on1", "parasite growth": "139 ± 40"}
{"molecule": "COc1ccc(C(=O)Nc2sc3c(c2C(N)=O)CCCC3)cc1OC", "parasite growth": "112 ± 5.8"}
{"molecule": "Cc1c(NC(=O)N2CCOCC2)ccc2c1c1ccccc1n2C(C)C", "parasite growth": "144 ± 4.9"}
{"molecule": "Clc1cccc2c1CN(C1=NCCN1)C2", "parasite growth": "92.2 ± 25"}
{"molecule": "CC1CCN(CC[C@H]2CCCN2S(=O)(=O)c2cccc(O)c2)CC1", "parasite growth": "120 ± 15"}
{"molecule": "Cc1cccc(/C=C/c2ccccc2)n1", "parasite growth": "99.2 ± 63"}
{"molecule": "CCCCOc1cc(CC2CNC(=O)N2)ccc1OC", "note": "(stereo not drawn)", "parasite growth": "156 ± 27"}
{"molecule": "NC1CCN(c2cccc(Cl)n2)CC1", "parasite growth": "141 ± 23"}
{"molecule": "C[C@@]1(O)[C@H](O)[C@@H](CO)O[C@H]1n1cnc2c(NC3CCCC3)nc(Cl)nc21", "parasite growth": "85.3 ± 39"}
{"molecule": "Cc1cccc(C(=O)NCN2CCN(c3ccccc3C#N)CC2)c1", "parasite growth": "133 ± 7.4"}
{"molecule": "O=C(O)C1CCCN(CCC=C(c2ccccc2)c2ccccc2)C1", "note": "(stereo not drawn)", "parasite growth": "122 ± 26"}
{"molecule": "N#C/C(=C(/N)Sc1ccc(N)cc1)c1ccccc1C(F)(F)F", "parasite growth": "113 ± 29"}
